Test results from PubChem BioAssay AID1159580 (chemical genetic matrix, 2015).
About 2,000 (36%) of roughly 5,500 compounds were called active. Inconclusive results (about 18%) are left out. Cut-off read from the data, not from the text of the source: active = normalized growth mostly below about 0.91 (no sharp cut-off); inconclusive = no clear call, values can overlap the other calls; inactive = mostly above about 0.92. The list shows a part of the results.

Assay: chemical genetic growth profiling, strain panel (AID 1159580);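 note: tested at 20 µM; growth read once vehicle control cultures reached saturation at 30 °C; 1 = growth at the plate median or of vehicle wells; lower values mean less growth of the strain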
Conditions: growth OD

Measured: normalized growth

O=C(O)c1ccccc1OP(=O)(O)O
inactive: S. cerevisiae deletion strains, locus YJR066W, strain TOR1, active compounds read low 0.875 | S. cerevisiae deletion strains, locus YKL009W, strain mrt4, active compounds read low 0.997 | S. cerevisiae deletion strains, locus YKL068W, active compounds read low 0.988 | S. cerevisiae deletion strains, locus YKL085W, strain MDH1 (second series), active compounds read low 0.986 | S. cerevisiae deletion strains, locus YKL085W, strain MDH1, active compounds read low 0.986 | S. cerevisiae deletion strains, locus YKL160W, strain elf1, active compounds read low 0.981 | S. cerevisiae deletion strains, locus YKL190W, strain CNB1, active compounds read low 1 | S. cerevisiae deletion strains, locus YKR001C, strain vps1, active compounds read low 0.984 | S. cerevisiae deletion strains, locus YKR026C, strain gcn3, active compounds read low 1.01 | S. cerevisiae deletion strains, locus YKR091W, strain srl3, active compounds read low 1 | S. cerevisiae deletion strains, locus YLL001W, strain dnm1, active compounds read low 1.03 | S. cerevisiae deletion strains, locus YLL026W, active compounds read low 1 | S. cerevisiae deletion strains, locus YLL041C, strain sdh2, active compounds read low 0.992 | S. cerevisiae deletion strains, locus YLR027C, strain aat2, active compounds read low 1 | S. cerevisiae deletion strains, locus YLR039C, strain RIC1, active compounds read low 1.01 | S. cerevisiae deletion strains, locus YLR058C, strain SHM2, active compounds read low 1.02 | S. cerevisiae deletion strains, locus YLR102C, strain apc9, active compounds read low 0.992 | S. cerevisiae deletion strains, locus YLR113W, strain HOG1, active compounds read low 0.967 | S. cerevisiae deletion strains, locus YLR221C, strain rsa3, active compounds read low 0.995 | S. cerevisiae deletion strains, locus YLR258W, strain gsy2, active compounds read low 1.02 | S. cerevisiae deletion strains, locus YLR262C, strain YPT6 (second series), active compounds read low 0.995 | S. cerevisiae deletion strains, locus YLR262C, strain YPT6, active compounds read low 1.05 | S. cerevisiae deletion strains, locus YLR268W, strain sec22, active compounds read low 1.01 | S. cerevisiae deletion strains, locus YLR320W, strain mms22, active compounds read low 1.02 | S. cerevisiae deletion strains, locus YLR330W, strain CHS5, active compounds read low 1.01 | S. cerevisiae deletion strains, locus YLR342W, strain FKS1 (second series), active compounds read low 1 | S. cerevisiae deletion strains, locus YLR342W, strain FKS1, active compounds read low 1 | S. cerevisiae deletion strains, locus YLR357W, strain rsc2, active compounds read low 1.03 | S. cerevisiae deletion strains, locus YLR370C, strain arc18, active compounds read low 1.01 | S. cerevisiae deletion strains, locus YLR371W, strain rom2, active compounds read low 0.987 | S. cerevisiae deletion strains, locus YLR384C, strain iki3, active compounds read low 1.01 | S. cerevisiae deletion strains, locus YLR418C, strain cdc73, active compounds read low 0.994 | S. cerevisiae deletion strains, locus YML016C, strain PPZ1, active compounds read low 1.01 | S. cerevisiae deletion strains, locus YML032C, strain rad52, active compounds read low 0.997 | S. cerevisiae deletion strains, locus YML120C, strain ndi1, active compounds read low 1 | S. cerevisiae deletion strains, locus YML124C, strain tub3, active compounds read low 0.996 | S. cerevisiae deletion strains, locus YMR058W, strain fet3, active compounds read low 1.01 | S. cerevisiae deletion strains, locus YMR078C, strain ctf18, active compounds read low 0.988 | S. cerevisiae deletion strains, locus YMR125W, strain sto1, active compounds read low 1.02 | S. cerevisiae deletion strains, locus YMR129W, active compounds read low 1 | S. cerevisiae deletion strains, locus YMR205C, strain PFK2, active compounds read low 1.03 | S. cerevisiae deletion strains, locus YMR223W, strain ubp8, active compounds read low 0.993 | S. cerevisiae deletion strains, locus YMR231W, strain pep5, active compounds read low 1 | S. cerevisiae deletion strains, locus YMR263W, strain SAP30, active compounds read low 1.02 | S. cerevisiae deletion strains, locus YMR307W, strain GAS1, active compounds read low 1 | S. cerevisiae deletion strains, locus YNL067W, strain RPL9B, active compounds read low 1.01 | S. cerevisiae deletion strains, locus YNL071W, strain lat1, active compounds read low 1.01 | S. cerevisiae deletion strains, locus YNL183C, strain NPR1, active compounds read low 0.872 | S. cerevisiae deletion strains, locus YNL209W, strain ssb2, active compounds read low 1 | S. cerevisiae deletion strains, locus YNL233W, strain BNI4, active compounds read low 1.02 | S. cerevisiae deletion strains, locus YNL248C, strain rpa49, active compounds read low 0.971 | S. cerevisiae deletion strains, locus YNL250W, strain rad50, active compounds read low 0.983 | S. cerevisiae deletion strains, locus YNL271C, strain bni1, active compounds read low 0.981 | S. cerevisiae deletion strains, locus YNL298W, strain CLA4, active compounds read low 0.982 | S. cerevisiae deletion strains, locus YNL307C, strain MCK1, active compounds read low 0.986 | S. cerevisiae deletion strains, locus YNL322C, strain KRE1 (second series), active compounds read low 0.983 | S. cerevisiae deletion strains, locus YNR049C, strain mso1, active compounds read low 1 | S. cerevisiae deletion strains, locus YNR052C, strain pop2, active compounds read low 0.999 | S. cerevisiae deletion strains, locus YOL006C, strain TOP1, active compounds read low 1.03 | S. cerevisiae deletion strains, locus YOL012C, strain htz1 0.778 | S. cerevisiae deletion strains, locus YOL147C, strain pex11, active compounds read low 1 | S. cerevisiae deletion strains, locus YOR001W, strain rrp6, active compounds read low 0.976 | S. cerevisiae deletion strains, locus YOR061W, strain CKA2, active compounds read low 1.01 | S. cerevisiae deletion strains, locus YOR069W, strain VPS5, active compounds read low 1.01 | S. cerevisiae deletion strains, locus YOR070C, strain gyp1, active compounds read low 0.998 | S. cerevisiae deletion strains, locus YOR080W, strain dia2, active compounds read low 1.01 | S. cerevisiae deletion strains, locus YOR083W, strain WHI5, active compounds read low 0.969 | S. cerevisiae deletion strains, locus YOR106W, strain vam3, active compounds read low 0.983 | S. cerevisiae deletion strains, locus YOR136W, strain idh2, active compounds read low 0.994 | S. cerevisiae deletion strains, locus YOR144C, strain elg1, active compounds read low 0.991 | S. cerevisiae deletion strains, locus YOR184W, strain ser1, active compounds read low 1 | S. cerevisiae deletion strains, locus YOR231W, strain MKK1, active compounds read low 0.981 | S. cerevisiae deletion strains, locus YOR265W, strain rbl2, active compounds read low 0.997 | S. cerevisiae deletion strains, locus YOR270C, strain vph1, active compounds read low 1.01 | S. cerevisiae deletion strains, locus YOR290C, strain snf2, active compounds read low 0.983 | S. cerevisiae deletion strains, locus YOR316C, strain cot1, active compounds read low 0.99 | S. cerevisiae deletion strains, locus YPL051W, strain arl3, active compounds read low 0.991 | S. cerevisiae deletion strains, locus YPL055C, strain LGE1, active compounds read low 1.03 | S. cerevisiae deletion strains, locus YPL078C, strain atp4, active compounds read low 0.968 | S. cerevisiae deletion strains, locus YPL106C, strain sse1, active compounds read low 1.01 | S. cerevisiae deletion strains, locus YPL240C, strain hsp82, active compounds read low 1 | S. cerevisiae deletion strains, locus YPL241C, strain CIN2, active compounds read low 1.01 | S. cerevisiae deletion strains, locus YPL256C, strain CLN2, active compounds read low 0.948 | S. cerevisiae deletion strains, locus YPR119W, strain clb2, active compounds read low 0.993 | S. cerevisiae deletion strains, locus YPR141C, strain kar3, active compounds read low 0.98 | S. cerevisiae deletion strains, locus YPR163C, strain tif3, active compounds read low 0.989 | S. cerevisiae deletion strains, locus YPR167C, strain met16, active compounds read low 0.986 | S. cerevisiae deletion strains, strain wtn01, active compounds read low 1.02 | S. cerevisiae strains, strain wild type, active compounds read low 1.01
